# Measured values reported in PubChem BioAssay AID2577 (National Center for Advancing Translational Sciences (NCATS), 2010).
# Active and inactive are the calls of the source. Calls follow the shape of the dose curve; as a rule, active = well fitted curve in the direction sought with a large enough effect; inactive = no such curve, though single readings can be large or run the other way.
# Target: Lysosomal alpha-glucosidase (Homo sapiens) (UniProt P10253)
# Experiment: qHTS Assay for Inhibitors and Activators of N370S glucocerebrosidase as a Potential Chaperone Treatment of Gaucher Disease: Alpha-Glucosidase Counterscreen
# Conditions: purified human alpha-glucosidase, 4MU-alpha-glucoside fluorescence
# Excerpt: NIH Chemical Genomics Center [NCGC] NIH Molecular Libraries Probe Production Centers Network [MLPCN] MLPCN Grant: MH086442-01 Assay Submitter (PI): Wei Zheng Glucocerebrosidase (GC) catalyzes the hydrolysis of beta-glucocerebroside to glucose and ceramide in lysosomes. Mutations in the glucocerebrosidase gene result in Gaucher disease, an autosomal recessive lysosomal storage disorder. Many of the mutations encountered in patients with Gaucher disease are missense alterations that may cause misfolding, decreased stability and/or mistrafficking of this lysosomal protein. […] These inhibitors include iminosugar analogs and three non-iminosugar inhibitors identified from a previous HTS of 62,000 compounds with the wild type recombinant enzyme. However, the enhancement of enzyme activity by the chaperone action of an enzyme inhibitor must be balanced against the direct inhibition of the enzyme. An enzyme activator could also function as a chaperone by binding to the enzyme and helping to correct its misfolding and mistrafficking. While activators for GC have not yet been identified, they may have better therapeutic potential than inhibitors. Therefore the discovery and development of chemical activators may provide a new strategy for the chaperone therapy. To characterize compound selectivity, selected hits from the primary screen were screened against purified alpha-glucosidase, a related sugar hydrolase. Alpha-glucosidase is responsible for hydrolysis of terminal, non-reducing 1,4-linked alpha-D-glucose residues with release of alpha-D-glucose.
# NCGC Assay Protocol Summary: This is a fluorogenic enzyme assay with 4-methylumbelliferyl-alpha-D-[…] as the substrate and human alpha-glucosidase as the enzyme preparation. Upon the hydrolysis of this fluorogenic substrate, the resulting product, 1. 4-methyllumbelliferone, can be excited at 365 nm and emits at 440 nm which can be detected by a standard fluorescence plate reader. Data were normalized to the controls for basal activity (without enzyme) and 100% activity (with enzyme). The AC50 values were determined from concentration-response data modeled with the standard Hill equation. Assay buffer: 50 mM citric acid (titrated with potassium phosphate to pH 5.0), 0.005% Tween-20, pH 5.0. (pH 5.0 is an optimal condition for this enzyme assay) 1536-well assay protocol for the human alpha-glucosidase: (1) Add 2 ul/well of enzyme (4 nM final) (2) Add 23 nL compounds in DMSO solution. The final titration was 0.7 nM to 77 uM. (3) Add 1 ul of substrate (400 uM final) (4) Incubate at room temperature for 20 min. (5) Add 2 ul stop solution (1M NaOH and 1M Glycine mixture, pH 10) (6) Detect the assay plate in a ViewLux plate reader (PerkinElmer) with Ex=365 nm and Em=440nm. Keywords: Alpha-glucosidase, Pompe Disease, pharmacological chaperone, chaperone therapy, high throughput screening, alpha-glucosidase inhibitor, MLSMR, MLSCN, NIH Roadmap, qHTS and NCGC
row,SMILES,max response
1,O=[N+]([O-])c1cccc(S(=O)(=O)N2CCN(c3nc(-c4cccs4)nc4ccccc34)CC2)c1,-3.53% (inactive)
2,Cc1ccc(S(=O)(=O)N2CCN(c3nc(-c4ccc(F)cc4)nc4cc(Cl)ccc34)CC2)cc1,-4.96% (inactive)
3,CCOC(=O)c1ccc(S(=O)(=O)N2CCN(c3nc(-c4ccccc4)nc4ccccc34)CC2)cc1,-5.28% (inactive)
4,O=S(=O)(c1ccc(F)cc1)N1CCN(c2nc(-c3cccs3)nc3ccccc23)CC1,-15.5% (inactive)
5,CC(=O)c1ccc(S(=O)(=O)N2CCN(c3nc(-c4cccs4)nc4ccccc34)CC2)cc1,-5.52% (inactive)
6,O=S(=O)(c1ccccc1)N1CCN(c2nc(-c3ccc(F)cc3)nc3cc(Cl)ccc23)CC1,-8.72% (inactive)
7,O=S(=O)(c1ccccc1F)N1CCN(c2nc(-c3cccs3)nc3ccccc23)CC1,-14.1% (inactive)
8,Cc1ccc(S(=O)(=O)N2CCN(c3nc(-c4ccccc4)nc4ccccc34)CC2)cc1,-13.1% (inactive)
9,O=S(=O)(c1cccc(Cl)c1)N1CCN(c2nc(-c3ccccc3)nc3ccccc23)CC1,-3.54% (inactive)
10,O=S(=O)(c1cccc(C(F)(F)F)c1)N1CCN(c2nc(-c3cccs3)nc3ccccc23)CC1,-4.78% (inactive)
11,CCOc1ccc(S(=O)(=O)N2CCN(c3nc(-c4ccccc4)nc4ccccc34)CC2)cc1,-10.9% (inactive)
12,O=S(=O)(c1ccc(Cl)cc1)N1CCN(c2nc(-c3ccccc3)nc3ccccc23)CC1,-10.6% (inactive)
13,N#Cc1ccccc1S(=O)(=O)N1CCN(c2nc(-c3ccccc3)nc3ccccc23)CC1,-12.3% (inactive)
14,O=S(=O)(c1ccc(Br)cc1)N1CCN(c2nc(-c3cccs3)nc3ccccc23)CC1,-4.2% (inactive)
15,Cc1ccc(S(=O)(=O)N2CCN(c3nc(-c4cccs4)nc4ccccc34)CC2)cc1,-8.42% (inactive)
16,O=S(=O)(c1ccccc1)N1CCN(c2nc(-c3cccs3)nc3ccccc23)CC1,-12.9% (inactive)
17,O=S(=O)(c1ccc(C(F)(F)F)cc1)N1CCN(c2nc(-c3cccs3)nc3ccccc23)CC1,-11.2% (inactive)
18,CC(C)(C)c1ccc(S(=O)(=O)N2CCN(c3nc(-c4cccs4)nc4ccccc34)CC2)cc1,-6.75% (inactive)
19,CC(=O)c1ccc(S(=O)(=O)N2CCN(c3nc(-c4ccccc4)nc4ccccc34)CC2)cc1,-3.56% (inactive)
20,O=S(=O)(c1ccccc1Br)N1CCN(c2nc(-c3ccccc3)nc3ccccc23)CC1,-18.6% (inactive)

row,SMILES,max response
1,CCOC(=O)c1ccc(S(=O)(=O)N2CCN(c3nc(-c4cccs4)nc4ccccc34)CC2)cc1,-8.25% (inactive)
2,O=[N+]([O-])c1ccc(S(=O)(=O)N2CCN(c3nc(-c4cccs4)nc4ccccc34)CC2)cc1,-5.9% (inactive)
3,CC(C)(C)c1ccc(S(=O)(=O)N2CCN(c3nc(-c4ccccc4)nc4ccccc34)CC2)cc1,-7.51% (inactive)
4,O=S(=O)(c1ccc(Cl)cc1)N1CCN(c2nc(-c3cccs3)nc3ccccc23)CC1,-6.67% (inactive)
5,O=S(=O)(c1ccc(F)cc1)N1CCN(c2nc(-c3ccccc3)nc3ccccc23)CC1,-3.53% (inactive)
6,O=S(=O)(c1ccc(F)cc1)N1CCN(c2nc(-c3ccc(F)cc3)nc3cc(Cl)ccc23)CC1,-3.75% (inactive)
7,O=S(=O)(c1cccc(C(F)(F)F)c1)N1CCN(c2nc(-c3ccccc3)nc3ccccc23)CC1,-12.7% (inactive)
8,COc1ccc(S(=O)(=O)N2CCN(c3nc(-c4ccccc4)nc4ccccc34)CC2)cc1,-14.8% (inactive)
9,O=S(=O)(c1ccc(Cl)cc1)N1CCN(c2nc(-c3cccc(Br)c3)nc3ccccc23)CC1,-4.16% (inactive)
10,COc1ccc(S(=O)(=O)N2CCN(c3nc(-c4cccs4)nc4ccccc34)CC2)cc1,-3.66% (inactive)
11,O=S(=O)(c1ccc(Br)cc1)N1CCN(c2nc(-c3ccccc3)nc3ccccc23)CC1,-1.71% (inactive)
12,O=S(=O)(c1ccc(OC(F)(F)F)cc1)N1CCN(c2nc(-c3ccccc3)nc3ccccc23)CC1,-5.72% (inactive)
13,O=S(=O)(c1ccccc1Cl)N1CCN(c2nc(-c3ccccc3)nc3ccccc23)CC1,-4.34% (inactive)
14,O=S(=O)(c1cccc(Br)c1)N1CCN(c2nc(-c3cccs3)nc3ccccc23)CC1,-9.65% (inactive)
15,COc1ccc(S(=O)(=O)N2CCN(c3nc(-c4cccs4)nc4ccccc34)CC2)cc1OC,-12% (inactive)
16,O=[N+]([O-])c1ccccc1S(=O)(=O)N1CCN(c2nc(-c3ccccc3)nc3ccccc23)CC1,-3% (inactive)
17,O=S(=O)(c1cccc(C(F)(F)F)c1)N1CCN(c2nc(-c3cccs3)nc3cc(Cl)ccc23)CC1,-7.27% (inactive)
18,N#Cc1ccccc1S(=O)(=O)N1CCN(c2nc(-c3cccs3)nc3ccccc23)CC1,-5.04% (inactive)
19,S=C(NCCCc1cnc[nH]1)NCCCN(Cc1ccc(Cl)c(Cl)c1)c1ccc(Br)cn1,-4.15% (inactive)
20,O=[N+]([O-])c1ccc(S(=O)(=O)N2CCN(c3nc(-c4ccccc4)nc4ccccc34)CC2)cc1,-3.59% (inactive)
